# Pf Dd2 inh: Plasmodium falciparum Dd2 growth inhibition; Potency, µM (titrated, usually from 28.9 µM), for inactives: at the highest dose activity, negative = inhibition, hits mostly inhibitors; actives 4.3% (n = 120,000); P. falciparum Dd2 growth, SYBR Green, 72 h; AID 1347417; active = well fitted inhibition curve with a large enough effect;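 also: plate controls were DMSO vehicle for no effect and reference drug for full effect; nearly all actives have a fitted effect of over 65% in size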
#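 Readout: SYBR Green fluorescence, 485 nm excitation, 535 nm emission, after ~16 h lysis at 37C. Before that, Dd2-infected red cells (2.5% hematocrit) grew 72 h with compound, 29 uM top final concentration.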
# * = called active by the depositor; i = inactive; [ ] = another dose, or the depositor's remark. This excerpt belongs to a sample that is enriched for hits. Potency is read from the fitted curve at half-maximal effect.
SMILES,Pf Dd2 inh
CNCc1cccn1C,-1.4%[44.1 µM]
CC(=O)Nc1ccc2nc(SCCOc3ccccc3Cl)sc2c1,i
COc1cc(OC)c(CNC(=O)c2c(C)noc2-c2cccs2)c(OC)c1,i
CCn1cc(S(=O)(=O)c2cc(C)cc(C)c2)c(=O)c2cc(F)c(N3CCOCC3)cc21,20.3%
O=C(CS(=O)(=O)c1ccccc1)N[C@H]1CCN2C(=O)[C@H](Cc3ccc(F)cc3)NC(=O)[C@@H]2C1,0.0%
COc1cc2c(=O)c(C(=O)c3ccc(C)c(C)c3)cn(Cc3ccccc3)c2cc1OC,12.6µM*
CNC(=O)c1c(NC(=O)c2ccc(S(=O)(=O)N3CCCCC3C)cc2)sc2c1CCC2 (centres undefined),i
O=C(Cn1ccn2nc(-c3ccccc3)c(CO)c2c1=O)N1CCc2ccccc21,4.3%
COc1ccc(-c2cc(N3CCCC(NC(=O)c4ccccc4)C3)n[nH]2)cc1 (centres undefined),i
Cc1ccc(CNC(=O)N2CCC(CC(=O)NC3CC3)C2)cc1 (centres undefined),-17.6%
O=C(c1ccc(C(F)(F)F)cc1)N1CCC2(CC1)COc1ccccc1CN2,-10.6%
COCc1cc(C[C@@H]2C[C@H](NC3CCN(C(C)=O)CC3)C2(C)C)no1,-15.6%[44.1 µM]
COc1cccc(OCc2nc(C(=O)N3CC4C[C@@H]5CC3C[C@H](C4)C5)co2)c1,10µM*
CCCN1CCC(N2CCC(C(=O)Nc3cccc(-c4cccc(F)c4)c3)CC2)CC1,2.24µM*
O=C(CN1CCNCC1)NCc1nc(-c2cccc(F)c2)c(-c2ccccn2)[nH]1,-16.3%
Cc1nnc(N2CCCC(C(=O)NCc3ccccc3F)C2)c2nn(-c3ccc(Cl)cc3)c(C)c12 (centres undefined),1.1%
CCC(=O)N1CCc2cc(Br)cc(S(=O)(=O)N3CCC(C(=O)Nc4ccc(OC)cc4)CC3)c21,-27.3%
COCC(=O)Nc1ccc([C@H]2OCC(=O)N(Cc3scnc3C)[C@@H]2CO)cc1,6.4%[44.1 µM]
CCc1cccc(NC(=O)c2ccc3c(c2)N(CC)C2CCCCN2C3=O)c1 (centres undefined),4.47µM*
Oc1cccc(-c2cc(C[C@@H]3CC[C@H](O)[C@@H](CNC4CCC4)O3)no2)c1,3.6%[44.1 µM]
CCOc1ccc(C(=O)Nc2cc3c(cc2N2CCCC2)n(C)c(=O)c(=O)n3C)cc1OCC,-16.2%
O=C(c1ccccc1)N1CCCC2(C1)C(=NC1CCCCC1)NC(=O)N2c1cc(F)cc(F)c1 (centres undefined),3.3%
Cc1ccc(C2NC(=O)c3n[nH]c(-c4cccs4)c32)cc1 (centres undefined),-2.2%
Nc1nnnn1CC(=O)NCc1cccnc1Oc1ccc(F)cc1F,-18.0%
COc1ccccc1NC(=O)Nc1ccc2n(c1=O)C[C@H]1C[C@@H]2CN(C(=O)C(=O)O)C1,20.1%[44.1 µM]
SMILES,Pf Dd2 inh
O=C(Cc1c[nH]c2ncc(-c3cccc(OC(F)(F)F)c3)cc12)NCc1cccnc1,3.98µM*
O=Cc1ccccc1-c1ccc(OC(F)(F)F)cc1,-5.0%[76.6 µM]
O[C@@H]1C[C@@H](c2nc(Cc3ccccc3)no2)N(Cc2cc3ccccc3o2)C1,14.1µM*
COc1ccc(CN2Cc3[nH]nc(-c4cccnc4OC)c3CC2=O)cc1,19.8%[44.1 µM]
O=C(NCc1cccs1)c1ccc(Cn2c(SCc3cccc(F)c3)nc3cccnc32)cc1,-4.9%
CC(C)C1CN(C(=O)OC(C)(C)C)C(C)CN1 (centres undefined),26.5%[44.1 µM]
C[C@]1(CO)[C@H]2Cc3sc(NC(=O)c4ccc(F)cc4)nc3[C@@H](CC(=O)NC3CCCCC3)[C@]2(C)CC[C@H]1O,-10.0%
Cn1c(C(=O)NCc2cccnc2)cc2c1CCN(Cc1ccccc1)C2,i
O=C(Nc1ccc2[nH]ccc2c1)C1=NO[C@@H]2CN(c3ccccc3)C[C@H]12,-3.8%[44.1 µM]
CCn1c(=N)n(CC(O)COc2ccccc2)c2ccccc21 (centres undefined),7.08µM*
COc1ccc(OCC(=O)NCC(c2ccc(Cl)cc2)N2CCCCC2)cc1 (centres undefined),7.94µM*
CCOc1ccc(CCNC(=O)CCc2c(C)nc3c(c(C)nn3-c3ccc(C)c(C)c3)c2C)cc1,2.9%
COc1ccc(N2CCN(C(=O)CSc3nc4ccccc4nc3Cc3ccc(Cl)cc3)CC2)cc1,i
COc1cc(Cl)ccc1C(=O)NC1CCN(c2cc(C(F)(F)F)nc(C)n2)CC1,5.01µM*
COC(=O)c1c(-c2ccc(Cl)cc2)noc1N1CCN(c2ccc(F)cc2)CC1,-17.5%
CC1CCCN(C(=O)c2cc3c(Cl)nc4ccccc4c3s2)C1 (centres undefined),-1.8%
CN(C)C[C@@H]1CN(C2CCOCC2)C[C@H]1NS(=O)(=O)c1ccc(C#N)cc1,i
CCOC(=O)Cn1c(=O)n(-c2ccccc2OC)c2nc(-c3ccccc3F)nc(C(N)=O)c21,-29.8%
O=C(/C=C/c1ccc(F)cc1)Nc1nc2n(n1)C(c1ccc(Cl)cc1)C=C(c1ccccc1)N2 (centres undefined),11.2µM*
O=c1c2oc3ccccc3c2n(Cc2ccccc2)c(=O)n1Cc1ccc2c(c1)OCO2,-4.5%
Cc1cn2nc(C(=O)NCc3ccccc3C)cc2c(=O)[nH]1,24.8%
Cc1csc(NC(=O)C2c3ccccc3C(=O)N(Cc3ccccc3)C23CCCC3)n1 (centres undefined),3.55µM*
CC(C)c1cc(C(=O)NCCc2noc(C3CCCO3)n2)nc2ncnn12 (centres undefined),4.1%
C=CCn1cc(CN2CCC(Oc3ccc4ccccc4c3)(C(=O)O)CC2)cn1,7.6%
CCn1cc(CN2CCC3(CC2)CN(C)CC3COC)cn1 (centres undefined),-4.5%
SMILES,Pf Dd2 inh
COc1ccc(Cl)cc1C(=O)N1CCCN(c2cc(-c3ccc(F)cc3)[nH]n2)CC1,i
COc1ccc(-c2cc(N3CCN(C(=O)c4ccc(C)nc4)CC3)n[nH]2)cc1,i
CCc1ncc(CN2CCCC(C(=O)Nc3ccccc3-c3ccc(OC)cc3)C2)cn1 (centres undefined),i
OCC1CN(C2CCC2)CC12CCN(C1CCC1)CC2 (centres undefined),1.4%
Cc1nc2ncnn2c(C)c1CCC(=O)NCC1CCOc2ccccc2C1 (centres undefined),6.3%
CC(=O)N1CCc2nc(C(C)C)nc(-c3ccc(O)cc3)c2C1,-13.8%[44.1 µM]
Cc1ccc(C)c(NC(=O)c2cnn(-c3ccc(F)cc3F)c2C2CCNCC2)c1,39.0%
Cc1cc(C)nc(-n2nc(C)c3c2N(C)C(=O)CC3c2ccc(Cl)cc2)n1 (centres undefined),11.4%
Cc1cc(C)nc(-n2nc(C)c3c2N(Cc2ccccc2C)C(=O)CC3c2ccc(Cl)cc2)n1 (centres undefined),8.91µM*
CCCN(CC1CCOC1)S(=O)(=O)c1ccccc1C (centres undefined),15.5%[5.79 µM]
CCN1C(=O)C2(CCN(C(=O)CC(C)C)CC2)c2ccccc21,11.1%
O=C(c1ncn[nH]1)N1CCN(c2cc(C3CC(O)C3)ncn2)CC1 (centres undefined),-7.4%
COc1ccc(-c2cc3c(ccn3C)c(C(=O)NCCC(N)=O)n2)cc1OC,-8.9%[44.1 µM]
Cn1cc(C(=O)N2CCC3(CC2)CN(Cc2ccccc2)CC3CO)cn1 (centres undefined),7.6%
O=C(NC1C[C@H]2CC[C@@H](C1)N2C(=O)CCCc1ccccc1)c1ccc(F)cc1 (some centres undefined),8.91µM*

# Screens (PubChem BioAssay)
